According to the supplement of paper PMC6555819:

Legend:
Experiment in all cases: PBM binding z-score (relative to random genomic background probes); higher = stronger binding; sequences stand for … in GC…GCGATTGACAGCGTAGAATGAAGG
[1] = test system: RARb homodimer (NR concentration 270 nM)
Summary of the method: (§1)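 Binding z-scores were set against random background probes. The data came from custom Agilent 4×180K protein-binding microarrays carrying double-stranded probes with 34-nt variable regions, incubated 1 h with ligand-free nuclear receptor dimers. Partner-specific antibodies detected binding, and scanned fluorescence was regression-normalized.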

[2] = test system: RARg:RXRa (NR concentration 270 nM, RXRa partner concentration 90 nM)
Summary of the method: as §1

[3] = test system: RARg homodimer (NR concentration 270 nM)
Summary of the method: as §1

[4] = test system: RXRa DBDmut IVT, anti-RXR (DBD mutation: RXRa K156A/R161A, NR concentration 90 nM)
Summary of the method: as §1

[5] = test system: RXRa homodimer (NR concentration 180 nM)
Summary of the method: as §1

[6] = test system: THRa:RXRa (NR concentration 90 nM, RXRa partner concentration 90 nM)
Summary of the method: as §1

[7] = test system: THRa homodimer (NR concentration 90 nM)
Summary of the method: as §1

[8] = test system: VDR homodimer (NR concentration 270 nM)
Summary of the method: as §1

| Sequence | PBM binding z-score [1] | PBM binding z-score [2] | PBM binding z-score [3] | PBM binding z-score [4] | PBM binding z-score [5] | PBM binding z-score [6] | PBM binding z-score [7] | PBM binding z-score [8] |
| --- | --- | --- | --- | --- | --- | --- | --- | --- |
| GGAACGAGGGCAAACTTGATAGCATCTGTCGACG | 1.03 | 1.52 | 1.62 | 3.1 | 1.17 | 1.09 | -0.309 | 1.61 |
| TCTATCAGTTGATTAGGGCAACCGAAACAGCGGA | 0.548 | 0.522 | 0.467 | 0.825 | 0.276 | 0.643 | -0.0881 | -0.1 |
| ATATGTAGGTTAGATCCGGGTCATTCAGGCTATG | 2.63 | 3.21 | 1.63 | 0.691 | 2.65 | 3.63 | 2.08 | 1.71 |
| ATCTCTAGGTAAAGTGCAGTGAAAGATCGATAGA | 0.108 | 0.474 | 0.497 | 0.0332 | 0.222 | 0.316 | -0.174 | -0.0309 |
| CCTCGGAGGATAACAGGAGGTCAGAGCTGCCAGA | 2.61 | 2.32 | 2.11 | -0.476 | 1.73 | 2.4 | 0.791 | 0.96 |
| ATATGTAGGTAAAGGGTCATTCAGGTTGGTTCGC | 4.14 | 4.11 | 3.22 | 2.01 | 4.98 | 3.26 | 1.71 | 4.15 |
| ATATGTAGTTTAAGGGTCATTCAGGTTGGTTCGC | 3.9 | 3.91 | 2.88 | 2.39 | 4.82 | 3.37 | 1.71 | 4.96 |
| CGTCAAAGTTGAACTAAGGTAACGTAAAGCACGC | 1.98 | 2.06 | 1.86 | 0.678 | 1.68 | 4.72 | 1.74 | 0.519 |
| TAGCCTAGGTCATGGGGGCCAGTATAGTGTCGGC | 3.76 | 4.91 | 4.98 | 0.677 | 3.54 | 3.64 | 2.29 | 1.94 |
| CGTCCAAGGTCAATGCTAGGTCCGTGAAAGCATT | 3.83 | 5.71 | 5.7 | 3.67 | 4.55 | 3.82 | 2.12 | 2.96 |
| AGATGTAGGTTAGCTGGGGTCATTCAGACTAGGC | 3.53 | 3.96 | 2.72 | 1.78 | 5.24 | 5.05 | 3.03 | 4.8 |
| TTACCAAGGTGAGCTGAGGTCGGTGATCCAACTC | 1.46 | 0.608 | 0.586 | -0.659 | 0.505 | 4.31 | 1.25 | 0.0612 |
| TAGCCCAGGTCATTGGGCCAGTATAGTACGCATC | 2.76 | 3.9 | 4.11 | 2.29 | 3.37 | 3.36 | 1.65 | 2.16 |
| CATACAGAGTCAGCTAGGCCAGAGTAGGGACGGC | -0.0712 | -0.273 | 0.105 | -0.231 | -0.193 | -0.152 | -0.18 | -0.481 |
| CCTTACGGGTCACTGGCAGGTTATAGCATTTGGA | 3.16 | 5.81 | 4.75 | 1.66 | 4.96 | 3.14 | 0.323 | 1.16 |
| GCTACTTGGTCAGTAAAAGGTCACACACCGGTCG | 5.14 | 5.37 | 5.09 | 0.64 | 5.41 | 3.55 | 2.08 | 2.09 |
| TCTTGTAGAACAAAGGTTAAGAAAGCCGAAGCCT | 1.45 | 1.55 | 0.851 | 0.724 | 2.32 | 1.05 | -0.79 | -0.438 |

| Sequence | PBM binding z-score [1] | PBM binding z-score [2] | PBM binding z-score [3] | PBM binding z-score [4] | PBM binding z-score [5] | PBM binding z-score [6] | PBM binding z-score [7] | PBM binding z-score [8] |
| --- | --- | --- | --- | --- | --- | --- | --- | --- |
| TCGAGTAGGTTACCAATGGGGCATCCAGCTTTCT | 0.918 | 1.39 | 0.452 | -0.00896 | 0.647 | -0.146 | -0.638 | -0.823 |
| TGTAAAAGTTCAAAGGTAACGTAAGTATCCACAC | 3.5 | 5.35 | 5.12 | 4.06 | 6.28 | 3.53 | 0.192 | 2.83 |
| CCTAGTTGGTCAGGAGGTCACACAACGGATATGA | 4.4 | 5.09 | 4.4 | 0.815 | 4.82 | 3.56 | 2.25 | 2.5 |
| ATACCAAGGTGATCGTGAGGTTGTTGATACTAAC | 0.567 | 0.576 | 0.356 | 0.169 | 0.593 | 1.89 | 0.949 | 0.36 |
| CGTCGAAGGTCAGCAGGTCAGTGAAAGCGACGTG | 4.94 | 6.48 | 6.93 | 1.34 | 5.06 | 2.88 | 0.495 | 1 |
| GTACCAACGTGAATAGGTCGTTGATGAGTAGGCG | 0.16 | 0.141 | 0.237 | -0.361 | 0.489 | -0.22 | -1.03 | -0.24 |
| GGAACGAAGGCAAGTTGATAGCAGAGTTTGATGG | -0.711 | -0.376 | -0.138 | 0.098 | -0.667 | -0.824 | -1.3 | -0.0459 |
| TTACCAAGGTGAGCTGAGGTCTTTGATCCAACTC | 0.568 | 0.335 | 0.384 | -0.584 | 0.322 | 4.17 | 0.8 | -0.646 |
| TCTTGTAGATCAACAGGACGTTAAGAAAGATCGA | -0.694 | 0.531 | 0.151 | 0.714 | 0.45 | 0.0444 | -0.626 | -0.395 |
| TCAGACAGGTGAAGGTAGCTCAGGTACGCAGTCG | 0.62 | 0.413 | 0.456 | 1.13 | 0.741 | 0.667 | 0.148 | -0.026 |
| CAAACTAGGTCACAGAGGTCAAAGGCCGTGCGTA | 5.17 | 7.3 | 7.71 | 3.23 | 8.06 | 4.42 | 2.89 | 6.86 |
| ACTAGCCGGCCAAGTTTGGGTCACTCAAACAAAG | 2.27 | 1.35 | 1.48 | -0.475 | 0.851 | 2.15 | 1.23 | 0.121 |
| CGTCAAAGTTCAACTAAGGGAACGTAAAGCACGC | 3.93 | 5.85 | 6.56 | 4.65 | 5.21 | 4.49 | 0.0368 | 3.51 |
| TCATATAGGTAATACAGGTTAAAGTCGGCATCTA | 0.936 | 0.979 | 0.696 | 2.04 | 1.63 | 1.35 | 0.204 | 0.629 |
| CCTAGTTGGTCAAGGTCACACAGGCTATAGGTAC | 4.45 | 4.8 | 5.13 | 2.24 | 4.86 | 4.16 | 4.07 | 4.27 |
| GCATATAGGTAATACAAGGTGCAAGTCCGATTGT | -0.0695 | 0.291 | 0.14 | 0.314 | 0.27 | 1.52 | -0.516 | 0.533 |
| CGTCCAAGGTCAGGGTCAGTGAAAGAGACTCGAA | 4.57 | 5.67 | 6.48 | 2.75 | 5.14 | 3.9 | 2.66 | 2.19 |
